SMILES strings stand for the structures. Out of some 280,000 compounds screened, about 820 (0.29%) were called active. Entries that show only a call come without a potency. Not shown: some 1% with an inconclusive outcome. Calls follow the shape of the dose curve; as a rule, active = well fitted curve in either direction with a large enough effect; inconclusive = small, poorly fitted or top-dose-only effect; inactive = flat fitted curve, though single readings scatter. This excerpt belongs to a sample that is enriched for actives.
Potency is read from the fitted curve at half-maximal effect; tags tell the direction and shape of the fitted curve or compound fluorescence and quenching.

A short description of this experiment: Total Fluorescence Counterscreen for Inhibitors of the Interaction of Thyroid Hormone Receptor and Steroid Receptor Coregulator 2. To be noted: TRb/SRC2 Texas Red total fluorescence interference; series mostly up to 201 µM. From the text:
NIH Molecular Libraries Probe Production Network [MLPCN]
NIH Chemical Genomics Center [NCGC]
Assay Provider: R. Kip Guy, St. Jude Children's Research Hospital
Thyroid receptor (TR) regulates many homeostatic processes including basal metabolism, cardiovascular function, body weight, and lipid trafficking. TR modulators are potential therapeutics for obesity and hyperlipidemias but current thyroid analogs have undesirable side effects, particularly cardiac stimulation. To identify inhibitors that specifically prevent the interaction of TR with the steroid receptor […] 2 (SRC2), a fluorescence polarization assay was screened. This assay detects interaction of the ligand-binding domain of human TRb with a Texas Red labeled SRC2 peptide, corresponding to a 20 amino acid region of the nuclear receptor interaction domain (Arnold et al., 2006). Total fluorescence (555 nm excitation and 632 nm emission) was measured to identify potential fluorescent and light absorbing compounds. Such compounds may be artifacts that interfere with the fluorescence polarization assay.
Arnold, L. A.; Estebanez-Perpina, E.; Togashi, M.; Shelat, A.; Ocasio, C. A.; McReynolds, A. C.; Nguyen, P.; Baxter, J. D.; Fletterick, R. J.; Webb, P.; Guy, R. K. A high-throughput screening method to identify small molecule inhibitors of thyroid hormone receptor coactivator binding. Sci STKE 2006, p 13.
NCGC Assay Protocol Summary:
For screening, 5 uL/well 0.6 uM TRb and 20 nM SRC2 Texas Red in protein buffer (20mM Tris hydrochloride, 100mM NaCl, 10% glycerol, 1mM EDTA, 0.01% NP-40, 1mM DTT, 1uM T3 and 5% DMSO) was dispensed into black solid 1536-well plates (Grenier) using a solenoid-based dispenser. Following transfer of 23 nL compound or DMSO vehicle by a pin tool, the plates were centrifuged 15 s at 1000 RPM and incubated 5 hr at ambient temperature. The plates were read by an Envision (Perkin Elmer) to detect fluorescence polarization of SRC2 Texas Red (555 nm excitation and 632 nm emission). Data were normalized to unbound (all components except TRb) and bound SRC2 Texas Red controls. Total fluorescence (TF) was calculated as follows: TF = S + 2P where S and P are fluorescence readings in the parallel and perpendicular channels, respectively.
Keywords: NIH Roadmap, MLPCN, MLI, MLSMR, qHTS, NCGC, qHTS, thyroid hormone receptor, steroid receptor coactivator, fluorescence polarization
Turning to `CCCCC(=O)N/N=C/c1c(O)n(CC)c(=S)n(CC)c1=O`, the Potency is 0.316 µM [quencher] (active).

`CCCN(CCOc1c(Cl)cc(Cl)cc1Cl)C(=O)n1ccnc1`: the Potency result is “inactive”. The entry for `CCC/C(=N\OCC)C1=C(O)CC(CC(C)SCC)CC1=O` (stereo not given) is “inactive”; for `CC(C)OC(=O)Nc1ccccc1` it is “inactive”; for `O=C1NC(=O)N(c2ccccc2)C(=O)/C1=C/c1ccc([N+](=O)[O-])s1` it is 44.7 µM [fluorescent] (active). The entry for `Fc1ccc(Oc2ccnc3cc(Cl)cc(Cl)c23)cc1` is “inactive”.

Consider `CCOP(=O)(OCC)SCS(=O)(=O)C(C)(C)C`, for which the Potency result was “inactive”. Next, `CCOP(OCC)OCC`: “inactive”. Next, `Clc1ccc([C@@]2(Cn3cncn3)C[C@H](Br)CO2)c(Cl)c1`: “inactive”. Next, `CCC(C)(C)c1ccc(O)c(C(C)(C)CC)c1`: “inactive”.

For the origin of these results see PubChem BioAssay AID1479 (National Center for Advancing Translational Sciences (NCATS), 2009).
